gsp antag = antagonists of gsp mutant (McCune-Albright syndrome) | gsp-mutant cells, cAMP HTRF, 30 min | Potency, µM (series often up to 76.9 µM), for inactives: top-dose activity change, negative = inhibition, most hits filed as inhibitors | 340,000 tested, 0.4% active | AID 624288; calls by dose curve; cell line not stated here;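 also: intracellular cAMP measured with PDE inhibitor Ro 20-1724 present during compound exposure; % is scaled to controls: 0 for no effect and ±100 for the full control effect; nearly all actives have a fitted effect of over 65% in size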
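Cells in G418 medium, seeded 16-24 h, 37C; buffer exchange to DPBS + 1 mM CaCl2, 0.5 mM MgCl2, 0.05% BSA; cpds in DMSO + […] (300 uM stock), 30 min 37C; HTRF cAMP detection.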
Rango-impB inh = inhibitors of Rango-importin beta complex formation; Rango CFP/YFP FRET sensor + importin beta, 45 min; Potency, µM (titrated, usually from 92.2 µM), inactives show at the highest dose inhibition of complex formation; 340,000 tested, 0.031% active; AID 540263;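 also: 0% = DMSO wells and 100% = buffer wells lacking importin beta; nearly all actives have a fitted effect of over 15% in size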
Target sequence (Q14974 whole entry, looked up): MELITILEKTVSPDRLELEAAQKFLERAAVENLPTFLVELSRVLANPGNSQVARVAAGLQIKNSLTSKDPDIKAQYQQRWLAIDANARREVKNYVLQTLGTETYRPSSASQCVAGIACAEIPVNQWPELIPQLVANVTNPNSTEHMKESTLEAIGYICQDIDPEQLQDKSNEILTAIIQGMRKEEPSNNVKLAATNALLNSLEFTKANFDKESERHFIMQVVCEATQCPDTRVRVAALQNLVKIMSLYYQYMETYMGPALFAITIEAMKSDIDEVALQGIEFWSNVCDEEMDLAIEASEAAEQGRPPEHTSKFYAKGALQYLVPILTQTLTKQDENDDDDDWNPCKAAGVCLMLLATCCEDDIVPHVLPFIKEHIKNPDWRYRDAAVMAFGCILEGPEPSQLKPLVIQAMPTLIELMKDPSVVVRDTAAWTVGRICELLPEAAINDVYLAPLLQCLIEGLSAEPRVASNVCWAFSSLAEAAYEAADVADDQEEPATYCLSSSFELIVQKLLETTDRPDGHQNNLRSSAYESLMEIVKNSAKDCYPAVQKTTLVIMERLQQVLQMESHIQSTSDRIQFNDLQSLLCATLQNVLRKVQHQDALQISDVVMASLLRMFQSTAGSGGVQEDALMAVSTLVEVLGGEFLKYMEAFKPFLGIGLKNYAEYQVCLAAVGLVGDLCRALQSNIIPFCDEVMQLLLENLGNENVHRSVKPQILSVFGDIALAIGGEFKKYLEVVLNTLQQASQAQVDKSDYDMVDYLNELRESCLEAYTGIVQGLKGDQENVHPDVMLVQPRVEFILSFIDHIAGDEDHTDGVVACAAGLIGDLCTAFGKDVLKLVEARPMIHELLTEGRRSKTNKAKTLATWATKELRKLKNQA
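FRET biosensor Rango (snurportin 1 IBB between N-terminal EYFP and C-terminal Cerulean), 50 nM in PBS/1 mM DTT/0.02% Tween-20/0.1% BSA, preincubated 5 min RT with compound; 0.125 microM importin beta added, 45 min RT, CFP/YFP FRET ratio read.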
Rango dissoc inh = inhibitors of RanGTP-induced Rango-importin beta complex dissociation | AID 540253 | O95149+P62826 | 340,000 tested, 0.071% active | Potency, µM (series often up to 46.1 µM), for inactives: at the highest dose activity change, negative = inhibition | Biochemical FRET Rango-importin beta, RanGTP-induced dissociation; also: % of control where 0% means no effect; nearly all actives have a fitted effect of over 45% in size
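Two FRET readings bracket the reaction: one 5 min after compound meets Rango–importin beta, another 45 min after RanGTP-RCC1 (0.6 uM Ran, 0.2 uM RCC1, 2 mM GTP) is added. Only the second defines inhibition.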
gsp ag = agonists of gsp mutant (McCune-Albright syndrome); 340,000 tested, 0.13% active; AID 624287; Potency, µM (doses to about 76.9 µM), without a hit: at the highest dose activation (cAMP increase), hits mostly activators; gsp mutant cells, cAMP HTRF, 30 min; active = well fitted activation curve with a large enough effect; inconclusive = small, poorly fitted or top-dose-only effect, or another doubt; inactive = no such curve, though single readings can be large or run the other way; cell line not stated here;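 also: phosphodiesterase inhibitor Ro 20-1724 added with compounds to block cAMP breakdown; nearly all actives have a fitted effect of over 60% in size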
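Cells in DMEM/10% FBS with G418 were pretreated with compounds in DMSO plus […] (300 uM stock) for 30 min at 37C. cAMP was measured by HTRF (cAMP-d2 plus anti-cAMP antibody-K) after 30 min at room temperature.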
* hit, by the source's call; ? = inconclusive; . = no result shown; [ ] = dose if it differs, or a comment. Most compounds without a hit are left out; they make up all but 0.66% or so of the library. Unless noted, calls follow the shape of the full dose curve. Potency is read from the fitted curve at half-maximal effect.

SMILES	gsp antag	Rango-impB inh	Rango dissoc inh	gsp ag
c1nc(N2CCN(Cc3ccc4c(c3)OCO4)CC2)c2[nH]cnc2n1	-2%	-6%	?	-17%
COc1cc(C)nc(N(C)S(=O)(=O)c2ccccc2Cl)n1	32µM*	3%	-3%	-1%
O=C(Nc1ccccc1)Nc1cc(OCC(F)(F)F)cc(OCC(F)(F)F)c1	32µM*	1%	0%	-3%[15.4 µM]
Cc1cn([C@H]2C[C@H](O)[C@@H](CNC(=O)[C@@H]3CCCN3Cc3ccccc3)O2)c(=O)[nH]c1=O	.	.	.	-34%
COCCCn1c(C(=O)N2CCOCC2)cc2c(=O)n3ccccc3nc21	10%	?	-25%	?
CC(C)C(=O)N1CCN(c2ccc(NC(=O)c3cccs3)cc2Cl)CC1	28µM*	5%	11%	-21%
Cc1ccc(CC(CC(=O)O)C(=O)Nc2ccc(Cl)cc2)cc1 (stereo not drawn)	1%	2%	7%	-25%
O=C(NC(C(=O)N/N=C/c1cc([N+](=O)[O-])ccc1O)c1n[nH]c(=O)c2ccccc12)c1ccccc1 (stereo not drawn)	-15%	?	16µM*	13%[15.4 µM]
COc1cc(/C=C2/SC(=O)NC2=O)ccc1OCc1ccccc1	32µM*	-5%	1%	-41%
Cc1cc(NS(=O)(=O)c2ccc(Nc3nc(-c4ccc(O)cc4)cs3)cc2)no1	-18%	2%	9%	-32%
Cc1nnc(NC(=O)CSc2cn(Cc3ccccc3)c3ccccc23)s1	-13%	4%	26%	16µM*
C=CCn1c(SCc2ccc(C(=O)O)cc2)nc2sc(C)c(C)c2c1=O	-12%	-1%	-9%	22%
Cc1cc(Br)ccc1NC(=O)CN(C)C(=O)C1CCN(c2ncnc3sc(C)c(C)c23)CC1	32µM*	?	-5%	1%
COc1ccc(CC(=O)Nc2nc(-c3ccc(F)c(F)c3)cs2)cc1	?	0%	7%	0%[15.4 µM]
CCOC(=O)c1ccc(NC(=O)c2ccc3c(c2)C(=O)N(Cc2cccnc2)C3=O)cc1	35µM*	-5%	12%	?
COc1ccc(C#Cc2cnc3c(c2)C(=O)N([C@@H](C)CO)C[C@@H](C)[C@@H](CN(C)CC2CCOCC2)O3)cc1	.	.	.	-62%
COc1ccc(Nc2nnc(-c3ccc(O)cc3)c3ccccc23)cc1	25µM*	4%	10%	-1%
O=C(Nc1ccc2c(c1)[C@@H]1C[C@@H](CC(=O)N3CCOCC3)O[C@@H](CO)[C@@H]1O2)NC1CCCC1	.	.	.	-13%
COc1cccc(NC(=O)N(C)C[C@@H]2OCc3cnnn3CCCC(=O)N([C@H](C)CO)C[C@@H]2C)c1	.	.	.	-26%
Cc1[nH]n(-c2ccccc2)c(=O)c1Sc1ccc(Cl)cc1	-5%	-1%	0%	-13%
COc1ccc(NC(=O)C2=CC(c3ccc(C)cc3)=NS(=O)(=O)N2C)cc1OC	-25%	-1%	-13%	-33%
CCO/C=C1\C(=O)N(c2ccccc2)C(=O)c2ccccc21	-4%	?	13µM*	-6%
CCNC(=S)N1CCN(c2nc(-c3cccc(OC)c3)cs2)CC1	32µM*	3%	3%	20%
O=C1NC(=S)N/C1=C\c1ccc(N2CCOCC2)cc1	20%	?	8.2µM*	-16%
CCOc1ccc(Oc2ccc(NS(=O)(=O)c3ccc(CCC(=O)O)cc3)cc2)cc1	.	.	.	-6%
SMILES	gsp antag	Rango-impB inh	Rango dissoc inh	gsp ag
CCOC(=O)c1sc2nc(C)[nH]c(=S)c2c1C	3%	?	-9%	13µM*
COCCCn1c(C(=O)NCCC2=CCCCC2)cc2c(=O)n3ccccc3nc21	8%	?	-4%	7.1µM*
CNC[C@H]1OCc2ccccc2-c2ccccc2C(=O)N([C@@H](C)CO)C[C@H]1C	.	.	.	-4%
N#C/C(=C(/O)c1ccc2c(c1)OCO2)c1nc2cc(C(F)(F)F)ccc2s1	35µM*	-1%	-10%	-3%
COc1ccc(S(=O)(=O)N2CCC(C(=O)NCCC(=O)NCc3ccccc3OC)CC2)cc1	32µM*	-5%	10%	1%
O=C(NCc1ccccc1)/C(=C\c1ccc(F)cc1)NC(=O)c1ccco1	.	.	.	-48%
COc1ccc(C(=O)Nc2ccccc2NC(=O)c2ccc(OC)cc2)cc1	-22%	-2%	1%	-22%
COc1ccc(-c2cc3nc4n(c(=O)c3s2)CCCCC4)cc1	-11%	1%	12%	?
COCCCNCCCOc1ccc(C)cc1Br	-7%	0%	21%	12%
CC1(C)c2[nH]c3ccccc3c2C[C@@H]2C(=O)N(Cc3ccccc3)C(=O)N21	.	?	21µM*	.
CCc1ccc(N2CC(C(=O)N3CCN(S(=O)(=O)c4cccc(F)c4)CC3)CC2=O)cc1 (stereo not drawn)	.	.	.	-26%
O=C(O)c1cccc(NC2=C(Cl)C(=O)c3ccccc3C2=O)c1	50µM*	0%	18%	?
C[C@@H]1CN([C@H](C)CO)C(=O)CCCn2nncc2CO[C@H]1CN(C)Cc1cccc(O)c1	.	.	.	11%
COc1ccc2[nH]c3c(N4CC(C)OC(C)C4)ncnc3c2c1 (stereo not drawn)	4%	2%	-14%	22%
Cc1sc2nc(SCc3ccc(C(=O)O)cc3)n(Cc3ccco3)c(=O)c2c1C	25µM*	2%	-5%	-9%[15.4 µM]
Cc1cc(-c2c(C)[nH]n(-c3ccc(Cl)cc3)c2=O)n[nH]1	40µM*	0%	6%	-1%
CCC[C@@H](NS(=O)(=O)c1ccc(C)cc1)C(=O)Oc1ccc2c3c(c(=O)oc2c1)CCC3	28µM*	-6%	?	?
CC(=O)Nc1ccc(NC(=O)c2cc(-c3cc(C)cc(C)c3O)n[nH]2)cc1	-5%	0%	11%	-9%
Cc1snc(S(=O)(=O)/C(C#N)=N/Nc2cccc(C(F)(F)F)c2)c1C#N	35µM*	0%	1%	8%
OCC1OC(Nc2ccccc2C=NO)C(O)C1O (stereo not drawn)	.	.	.	-5%
COc1cc(/C=N/NC(=O)c2nnn(-c3nonc3N)c2C(C)C)ccc1OCc1ccccc1	25µM*	-1%	28%	-7%
COc1cc2c(cc1OC)C(CNC(=O)C=Cc1ccccc1)C2 (stereo not drawn)	.	.	.	-39%
Cc1nc(SCC(=O)Nc2nccs2)c(C#N)c(C)c1C	6%	?	26µM*	?
O=C(CC1CC2CCC1C2)N1CCN(S(=O)(=O)c2ccc(C(F)(F)F)cc2)CC1 (stereo not drawn)	.	.	.	-8%
CCN(CCCNc1cc2c(c(N)c1S(=O)(=O)O)C(=O)c1ccccc1C2=O)c1ccccc1	.	.	.	7%
